Measurements: ChEMBL document CHEMBL4513149, “CO-ADD screening of MMV (CH) - MMV compounds” (2021)
Results with a measured potency or affinity are listed apart.

What was measured:
Klebsiella pneumoniae = details: Concentration 20 uM; ASSAY_TEST Inhibition of Bacterial Growth; detection method Absorption (OD600); MEDIA CAMHB; plate type 384well; NBS; CORNING #3640; time 18 hr
Candida albicans = details: 20 µM
Cryptococcus neoformans = details: Concentration 20 uM; ASSAY_TEST Inhibition of Fungal Growth; detection method Resazurin; Absorption (OD600-OD570); plate type 384well; NBS; CORNING #3640

O=C(NCCc1ccccc1)c1cc(-c2cccnc2)cnc1NCC1CC1
Inhibition (Klebsiella pneumoniae): -2.11% | Inhibition (Candida albicans): 6.13% | Inhibition (Cryptococcus neoformans): -7.61%

COc1cc(NC(=O)Cc2nn(C)c(=O)c3ccccc23)ccc1Cl
Inhibition (Klebsiella pneumoniae): 12.64% | Inhibition (Candida albicans): 6.72% | Inhibition (Cryptococcus neoformans): -0.85%

COc1ccc(-c2nc(-c3cccc(NC(=O)Cc4ccc(F)cc4)c3)no2)cc1OC
Inhibition (Klebsiella pneumoniae): 13.72% | Inhibition (Candida albicans): 23% | Inhibition (Cryptococcus neoformans): -5.03%

c1ccc(-c2[nH]c3ccccc3c2C(c2ccccn2)N2CCCC2)cc1 (stereo not drawn)
Inhibition (Klebsiella pneumoniae): 11.72% | Inhibition (Candida albicans): 1.35% | Inhibition (Cryptococcus neoformans): -10.11%

Cc1cc(C)n(-c2ccc(NC(=O)C3CCN(Cc4cnc(C)s4)CC3)cc2)n1
Inhibition (Klebsiella pneumoniae): 8.14% | Inhibition (Candida albicans): 2.85% | Inhibition (Cryptococcus neoformans): -6.76%

CCS(=O)(=O)N(Cc1ccco1)Cc1cc2ccc(C)cc2nc1O
Inhibition (Klebsiella pneumoniae): 2.3% | Inhibition (Candida albicans): 3.52% | Inhibition (Cryptococcus neoformans): -6.36%

CCOC(=O)c1noc(N)c1-c1ccccc1
Inhibition (Klebsiella pneumoniae): 13.91% | Inhibition (Candida albicans): 3.66% | Inhibition (Cryptococcus neoformans): -9.75%

CN1CCCC1CCO[C@](C)(c1ccccc1)c1ccc(Cl)cc1.O=C(O)/C=C/C(=O)O (stereo partly drawn)
Inhibition (Klebsiella pneumoniae): 21.77% | Inhibition (Candida albicans): 1.54% | Inhibition (Cryptococcus neoformans): -7.21%

CN1CCN(S(=O)(=O)c2ccc(-c3ccc4c(Nc5ncc(Cl)cn5)ccnc4c3)cc2)CC1
Inhibition (Klebsiella pneumoniae): 7.93% | Inhibition (Candida albicans): 4.17% | Inhibition (Cryptococcus neoformans): -3.42%

O=C1N(Cc2cc3ccccc3s2)CC2CN(Cc3ccccc3)CCN12 (stereo not drawn)
Inhibition (Klebsiella pneumoniae): 2.73% | Inhibition (Candida albicans): 2.62% | Inhibition (Cryptococcus neoformans): -4.73%

Cc1ccc(NC(=O)c2cc(S(=O)(=O)NC(C)(C)C)ccc2C)nc1
Inhibition (Klebsiella pneumoniae): 13.76% | Inhibition (Candida albicans): 1.54% | Inhibition (Cryptococcus neoformans): -5.42%

c1ccc(Oc2ccc(-c3cc(CN4CCOCC4)[nH]n3)cc2)cc1
Inhibition (Klebsiella pneumoniae): 7.99% | Inhibition (Candida albicans): 4.1% | Inhibition (Cryptococcus neoformans): -6.41%

Cc1cc(C(=O)Nc2ccc(-c3ccccc3)cc2)no1
Inhibition (Klebsiella pneumoniae): 16.31% | Inhibition (Candida albicans): 4.46% | Inhibition (Cryptococcus neoformans): -3.33%

COc1cncc(-c2cncc(N3CCN(c4ccncc4)CC3)n2)c1
Inhibition (Klebsiella pneumoniae): 19.7% | Inhibition (Candida albicans): 3.12% | Inhibition (Cryptococcus neoformans): 4.32%

COc1cc(C(F)(F)F)nc2ccc(C)c(N)c12
Inhibition (Klebsiella pneumoniae): 11.25% | Inhibition (Candida albicans): 6.41% | Inhibition (Cryptococcus neoformans): -9.66%

COc1cccc(NC(=O)c2c(NC(=O)c3cccnc3)sc3c2CCC3)c1
Inhibition (Klebsiella pneumoniae): 13.46% | Inhibition (Candida albicans): 9.13% | Inhibition (Cryptococcus neoformans): -5.87%

COc1cc2ncnc(NC3CCN(Cc4ccccc4)CC3)c2cc1OC
Inhibition (Klebsiella pneumoniae): 10.11% | Inhibition (Candida albicans): 2.88% | Inhibition (Cryptococcus neoformans): 4.42%

Cc1cc2nc(NC(=O)C(C)(C)C)nc(Cl)c2n1Cc1ccc(Cl)cc1
Inhibition (Klebsiella pneumoniae): 1.22% | Inhibition (Candida albicans): 3.57% | Inhibition (Cryptococcus neoformans): -0.22%

COc1ccc(C2=NN(C3CCCCCC3)C(=O)[C@@H]3CC=CC[C@H]23)cc1OCCCCOc1ccc(-c2nnn[nH]2)cc1
Inhibition (Klebsiella pneumoniae): 8.89% | Inhibition (Candida albicans): 6.64% | Inhibition (Cryptococcus neoformans): -7.83%

Cc1ccc2[nH]c(C3CCCNC3)c(-c3ccncc3)c2c1.Cl.Cl (stereo not drawn)
Inhibition (Klebsiella pneumoniae): -25.08% | Inhibition (Candida albicans): 4.63% | Inhibition (Cryptococcus neoformans): 1.08%

Cc1[nH]c2cc(F)cc(F)c2c(=O)c1-c1ccc(Oc2ccc(OC(F)(F)F)cc2)cc1
Inhibition (Klebsiella pneumoniae): 5.11% | Inhibition (Candida albicans): 3.94% | Inhibition (Cryptococcus neoformans): -10.28%
